Active and inactive are the calls of the source. The calls were made as follows: active = hit-call score of the fitted dose curve at least 0.9, where 1 is the maximum; inactive = score below 0.9.
Experiments:
Details in all cases: mRNA level, 48 h; actives raise or lower the signal
[1] = read-out: Hypoxia-inducible factor 1-alpha (Homo sapiens) (UniProt Q16665); experiment: LTEA_HepaRG_HIF1A: Life Technologies and Expression Analysis (LTEA) Assay for Hypoxia-inducible factor 1 (HIF1A) Trancription factor using HepaRG (AID 2283503)
Procedure, shortened: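 HIF1A transcript level read by qRT-PCR (ACTB, GAPDH, POLR2A normalization) after 48 h chemical exposure of HepaRG cultures. Eight half-log concentrations, top 100 uM, 0.5% DMSO vehicle, duplicates; bidirectional curve fit against DMSO baseline.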

[2] = read-out: 3-Hydroxy-3-Methylglutaryl-CoA Synthase 2 (HMGCS2), HMGCS2 (gene 3158); experiment: LTEA_HepaRG_HMGCS2: Life Technologies and Expression Analysis (LTEA) Assay for 3-Hydroxy-3-Methylglutaryl-CoA Synthase 2 (HMGCS2) using HepaRG (AID 2283504)
Procedure, shortened: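 This steatosis marker was read as HMGCS2 mRNA change in HepaRG cells treated 48 h with up to 100 uM chemical. Normalisation used housekeeping genes; activity in either direction was fitted relative to 0.5% DMSO vehicle.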

HGF (gene 3082) = experiment: LTEA_HepaRG_HGF: Life Technologies and Expression Analysis (LTEA) Assay for Hepatocyte Growth Facto (HGF) using HepaRG (AID 2283505)
Procedure, shortened: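 Using HepaRG monolayers kept in 0.5% DMSO, chemicals were tested in duplicate over eight half-log concentrations from 100 uM for 48 h. Endpoint: HGF mRNA change relative to DMSO, normalized to ACTB/GAPDH/POLR2A.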

[3] = read-out: Insulin Like Growth Factor 1 (IGF1), IGF1 (gene 3479); experiment: LTEA_HepaRG_IGF1: Life Technologies and Expression Analysis (LTEA) Assay for Insulin Like Growth Factor 1 (IGF1) using HepaRG (AID 2283506)
Procedure, shortened: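 Expression measured by TaqMan qRT-PCR on a Fluidigm array, with three housekeeping genes for normalisation, after 48 h treatment of HepaRG cells. Top concentration 100 uM with half-log steps, 0.5% DMSO vehicle, bidirectional fit.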

[4] = read-out: Intercellular Adhesion Molecule 1 (ICAM1), ICAM1 (gene 3383); experiment: LTEA_HepaRG_ICAM1: Life Technologies and Expression Analysis (LTEA) Assay for Intercellular Adhesion Molecule 1 (ICAM1) using HepaRG (AID 2283507)
Procedure, shortened: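 Using the human liver line HepaRG, compounds are tested in duplicate over 48 h at concentrations up to 100 uM. Expression is determined by TaqMan qRT-PCR, normalized to endogenous controls, and analysed relative to 0.5% DMSO vehicle.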

[5] = read-out: Insulin-like growth factor-binding protein 1 (IGFBP1), IGFBP1 (gene 3484); experiment: LTEA_HepaRG_IGFBP1: Life Technologies and Expression Analysis (LTEA) Assay for Insulin-like growth factor-binding protein 1 (IGFBP1) using HepaRG (AID 2283508)
Procedure, shortened: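 HepaRG, 48 h, 8 conc. (max 100 uM, half-log), duplicates, 0.5% DMSO. Readout: TaqMan qRT-PCR, ACTB/GAPDH/POLR2A normalisation. Fit: bidirectional vs DMSO.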

[6] = read-out: Interleukin 6 (IL6), IL6 (gene 3569); experiment: LTEA_HepaRG_IL6: Life Technologies and Expression Analysis (LTEA) Assay for Interleukin 6 (IL6) using HepaRG (AID 2283509)
Procedure, shortened: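 Transcript levels, normalized to three housekeeping genes, were quantified by qRT-PCR after 48 h chemical treatment of HepaRG cells. Eight-point half-log series from 100 uM in 0.5% DMSO, duplicates. Fitted both directions against DMSO baseline.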

[7] = read-out: Interleukin 6 Receptor (IL6R), IL6R (gene 3570); experiment: LTEA_HepaRG_IL6R: Life Technologies and Expression Analysis (LTEA) Assay for Interleukin 6 Receptor (IL6R) using HepaRG (AID 2283510)
Procedure, shortened: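 IL6R transcript level by qRT-PCR after 48 h chemical exposure (8-point, half-log, max 100 uM, 0.5% DMSO vehicle) of HepaRG cells in serum-free induction medium. Normalized to three housekeeping genes; curves fitted in both directions relative to DMSO.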

[8] = read-out: Potassium channel subfamily K member 1 (KCNK1), KCNK1 (gene 3775); experiment: LTEA_HepaRG_KCNK1: Life Technologies and Expression Analysis (LTEA) Assay for Potassium channel subfamily K member 1 (KCNK1) using HepaRG (AID 2283511)
Procedure, shortened: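 KCNK1 transcript measured by TaqMan qRT-PCR against three housekeeping genes, after HepaRG cells were treated 48 h with eight half-log concentrations (top 100 uM, 0.5% DMSO). Curves fitted bidirectionally relative to vehicle.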

[9] = read-out: Keratin 19 (KRT19), KRT19 (gene 3880); experiment: LTEA_HepaRG_KRT19: Life Technologies and Expression Analysis (LTEA) Assay for Keratin 19 (KRT19) using HepaRG (AID 2283512)
Procedure, shortened: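 Readout is qRT-PCR of KRT19 mRNA, normalized to ACTB, GAPDH and POLR2A, from HepaRG cells treated 48 h with eight-point half-log dilutions topping at 100 uM. Activity in either direction is scored relative to 0.5% DMSO vehicle.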

[10] = read-out: JUN Transcription Factor, JUN (gene 3725); experiment: LTEA_HepaRG_JUN: Life Technologies and Expression Analysis (LTEA) Assay for JUN Transcription Factor using HepaRG (AID 2283513)
Procedure, shortened: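 mRNA measured by TaqMan qRT-PCR after 48 h chemical exposure of HepaRG cultures; normalization to three housekeeping genes. Duplicate eight-point half-log curves from 100 uM in 0.5% DMSO; gain or loss fitted against DMSO baseline.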

[11] = read-out: Lipase C (LIPC), LIPC (gene 3990); experiment: LTEA_HepaRG_LIPC: Life Technologies and Expression Analysis (LTEA) Assay for Lipase C (LIPC) using HepaRG (AID 2283514)
Procedure, shortened: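 LIPC expression was quantified by qRT-PCR against three housekeeping genes (ACTB, GAPDH, POLR2A). Differentiated human HepaRG cells received eight half-log doses (top 100 uM, 0.5% DMSO) in duplicate for 48 h; fitting bidirectional relative to DMSO.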

[12] = read-out: Lipoprotein lipase (LPL), LPL (gene 4023); experiment: LTEA_HepaRG_LPL: Life Technologies and Expression Analysis (LTEA) Assay for Lipoprotein lipase (LPL) using HepaRG (AID 2283515)
Procedure, shortened: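 LPL transcript levels quantified by TaqMan qRT-PCR against three housekeeping genes after 48 h chemical treatment of HepaRG cells. Eight-point half-log series from 100 uM in 0.5% DMSO, tested in duplicate; bidirectional fitting versus vehicle.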

[13] = read-out: MicroRNA 122 (MIR122), gene 406906; experiment: LTEA_HepaRG_MIR122: Life Technologies and Expression Analysis (LTEA) Assay for MicroRNA 122 (MIR122) using HepaRG (AID 2283516); also: the transcript read is the microRNA miR-122
Procedure, shortened: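 Expression measured by microfluidic qRT-PCR with three housekeeping genes for normalisation, after 48 h treatment of HepaRG cultures. Eight concentrations (top 100 uM, half-log steps, 0.5% DMSO vehicle) in duplicate; gain or loss fitted relative to vehicle.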

[14] = read-out: matrix metalloproteinase-10 (MMP10), MMP10 (gene 4319); experiment: LTEA_HepaRG_MMP10: Life Technologies and Expression Analysis (LTEA) Assay for matrix metalloproteinase-10 (MMP10) using HepaRG (AID 2283517)
Procedure, shortened: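 Expression measured by TaqMan qRT-PCR with ACTB/GAPDH/POLR2A normalisation after 48 h chemical exposure of HepaRG cells. Eight half-log concentrations, top 100 uM, 0.5% DMSO vehicle, duplicates; gain or loss fitted against vehicle.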

MYC, MYC (gene 4609) = experiment: LTEA_HepaRG_MYC: Life Technologies and Expression Analysis (LTEA) Assay for MYC using HepaRG (AID 2283518)
Procedure, shortened: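 Expression changes were scored by TaqMan qRT-PCR with ACTB, GAPDH and POLR2A normalization. Cultures in serum-free induction medium received duplicate 8-point concentration series, highest 100 uM, for 48 h; DMSO (0.5%) served as baseline.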

[15] = read-out: matrix metalloproteinase-3 (MMP3), MMP3 (gene 4314); experiment: LTEA_HepaRG_MMP3: Life Technologies and Expression Analysis (LTEA) Assay for matrix metalloproteinase-3 (MMP3) using HepaRG (AID 2283519)
Procedure, shortened: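 Fluidigm-based TaqMan qRT-PCR, normalized to ACTB, GAPDH and POLR2A and fitted bidirectionally versus 0.5% DMSO, measured transcript levels. Treatment: duplicate 48 h exposures of HepaRG cells, ~100,000/well, to eight half-log concentrations topping at 100 uM.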

[16] = read-out: Paternally Expressed 10 (PEG10), PEG10 (gene 23089); experiment: LTEA_HepaRG_PEG10: Life Technologies and Expression Analysis (LTEA) Assay for Paternally Expressed 10 (PEG10) using HepaRG (AID 2283520);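 as to AC50: PEG10 transcript by qRT-PCR normalised to ACTB GAPDH and POLR2A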
Procedure, shortened: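 PEG10 transcript measured by Fluidigm qRT-PCR, normalized to three housekeeping genes, in HepaRG cells treated 48 h (highest 100 uM, half-log steps, 0.5% DMSO vehicle). Cells plated 48 h before switching to serum-free induction medium.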

[17] = read-out: Nuclear factor NF-kappa-B p105 subunit (Homo sapiens) (UniProt P19838); experiment: LTEA_HepaRG_NFKB1: Life Technologies and Expression Analysis (LTEA) Assay for Nuclear Factor Kappa B Subunit 1 (NFKB1) using HepaRG (AID 2283521);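 also: TaqMan qRT-PCR transcript normalised to ACTB GAPDH and POLR2A housekeeping genes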
Procedure, shortened: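 Differentiated human HepaRG cells were exposed for 48 h in serum-free induction medium to eight concentrations (top 100 uM, half-log steps, 0.5% DMSO), in duplicate. NFKB1 mRNA was measured by TaqMan qRT-PCR, normalized to ACTB/GAPDH/POLR2A, and fitted bidirectionally against DMSO.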

[18] = read-out: Heat shock 70 kDa protein 1 (HSPA1A), gene 3303; experiment: LTEA_HepaRG_HSPA1A: Life Technologies and Expression Analysis (LTEA) Assay for Heat shock 70 kDa protein 1 (HSPA1A) using HepaRG (AID 2283502)
Procedure, shortened: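 HSPA1A expression measured by qRT-PCR with ACTB/GAPDH/POLR2A normalization; curves fitted in both directions relative to DMSO vehicle. Exposure: 48 h in HepaRG cells, duplicate 8-point half-log series from 100 uM, 0.5% DMSO, serum-free induction medium.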

Measured: AC50

Chain of Nuclear factor NF-kappa-B p105 subunit (Homo sapiens) (P19838 whole entry, looked up): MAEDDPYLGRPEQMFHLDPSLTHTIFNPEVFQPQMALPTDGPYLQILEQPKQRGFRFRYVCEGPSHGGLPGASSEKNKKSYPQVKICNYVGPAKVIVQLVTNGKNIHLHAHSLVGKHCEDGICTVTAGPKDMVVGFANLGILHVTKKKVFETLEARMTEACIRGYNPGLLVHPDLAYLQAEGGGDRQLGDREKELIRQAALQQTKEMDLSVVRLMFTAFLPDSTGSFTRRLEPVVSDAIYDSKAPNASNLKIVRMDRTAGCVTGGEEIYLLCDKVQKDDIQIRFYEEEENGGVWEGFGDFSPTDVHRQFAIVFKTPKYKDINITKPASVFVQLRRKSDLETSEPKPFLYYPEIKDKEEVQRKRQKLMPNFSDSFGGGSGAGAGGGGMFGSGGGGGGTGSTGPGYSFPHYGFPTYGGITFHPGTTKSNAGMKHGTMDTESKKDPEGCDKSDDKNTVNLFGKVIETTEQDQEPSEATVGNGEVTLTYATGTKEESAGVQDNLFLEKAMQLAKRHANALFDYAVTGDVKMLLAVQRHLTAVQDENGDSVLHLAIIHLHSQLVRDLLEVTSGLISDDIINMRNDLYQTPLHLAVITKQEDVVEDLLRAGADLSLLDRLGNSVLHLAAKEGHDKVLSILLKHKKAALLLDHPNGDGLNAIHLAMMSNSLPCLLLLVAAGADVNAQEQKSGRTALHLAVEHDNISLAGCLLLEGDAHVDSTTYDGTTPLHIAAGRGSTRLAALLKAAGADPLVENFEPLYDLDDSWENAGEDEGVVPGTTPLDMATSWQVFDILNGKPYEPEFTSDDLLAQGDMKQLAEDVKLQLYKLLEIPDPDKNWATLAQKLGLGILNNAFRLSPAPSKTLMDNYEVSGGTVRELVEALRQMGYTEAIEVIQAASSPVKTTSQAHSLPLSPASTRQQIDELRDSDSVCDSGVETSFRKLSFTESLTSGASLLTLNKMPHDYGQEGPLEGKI
Chain of Hypoxia-inducible factor 1-alpha (Homo sapiens) (Q16665 whole entry, looked up): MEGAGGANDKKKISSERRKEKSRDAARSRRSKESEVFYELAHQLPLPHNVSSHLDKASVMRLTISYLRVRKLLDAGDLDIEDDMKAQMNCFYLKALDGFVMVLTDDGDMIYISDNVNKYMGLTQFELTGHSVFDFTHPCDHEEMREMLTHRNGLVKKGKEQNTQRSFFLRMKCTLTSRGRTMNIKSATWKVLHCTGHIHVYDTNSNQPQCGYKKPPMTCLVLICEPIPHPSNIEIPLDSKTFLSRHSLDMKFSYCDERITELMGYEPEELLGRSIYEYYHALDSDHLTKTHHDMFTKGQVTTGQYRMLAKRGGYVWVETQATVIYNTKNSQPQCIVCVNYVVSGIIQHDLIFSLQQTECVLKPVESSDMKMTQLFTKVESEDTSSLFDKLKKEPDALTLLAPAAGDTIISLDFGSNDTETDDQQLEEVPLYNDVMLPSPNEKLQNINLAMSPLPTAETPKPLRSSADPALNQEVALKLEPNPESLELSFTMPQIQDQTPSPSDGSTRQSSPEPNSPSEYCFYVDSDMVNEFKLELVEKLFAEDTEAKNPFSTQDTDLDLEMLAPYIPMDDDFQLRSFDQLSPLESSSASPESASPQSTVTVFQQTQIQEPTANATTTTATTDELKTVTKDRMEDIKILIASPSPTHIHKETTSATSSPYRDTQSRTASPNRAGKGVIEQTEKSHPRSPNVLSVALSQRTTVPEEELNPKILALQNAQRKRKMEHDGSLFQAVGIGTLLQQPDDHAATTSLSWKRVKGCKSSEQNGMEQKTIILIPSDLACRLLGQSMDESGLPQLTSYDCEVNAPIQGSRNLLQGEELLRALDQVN

Cc1cccc(N)c1N
active: [2] 50 µM | [3] 50 µM | [5] 22.9 µM | [9] 21.3 µM | [11] 58.7 µM | [12] 35.8 µM | [13] 50 µM | [16] 50 µM
inactive: [1] | HGF (gene 3082) | [4] | [6] | [7] | [8] | [10] | [14] | MYC, MYC (gene 4609) | [15] | [17]

ClC1=C(Cl)[C@]2(Cl)[C@H]3[C@H]([C@@H]4C=C[C@H]3C4)[C@@]1(Cl)C2(Cl)Cl
active: MYC, MYC (gene 4609) 50 µM
inactive: [1] | [2] | HGF (gene 3082) | [3] | [4] | [5] | [6] | [7] | [8] | [10] | [11] | [12] | [13] | [14] | [15] | [16]

CC(O)CCO (stereo unspecified)
inactive: [1] | [2] | HGF (gene 3082) | [3] | [4] | [5] | [6] | [7] | [8] | [9] | [10] | [11] | [12] | [14] | MYC, MYC (gene 4609) | [15] | [16] | [17]

CCN(CC)CCO
inactive: [18] | [2] | HGF (gene 3082) | [3] | [4] | [5] | [6] | [7] | [8] | [11] | [12] | [14] | MYC, MYC (gene 4609) | [15] | [16] | [17]

OCCCBr
inactive: [18] | [2] | HGF (gene 3082) | [3] | [4] | [5] | [6] | [7] | [8] | [10] | [11] | [12] | [13] | [14] | MYC, MYC (gene 4609) | [15] | [16] | [17]

c1ccc(N=Nc2ccccc2)cc1
inactive: [18] | [2] | HGF (gene 3082) | [4] | [5] | [6] | [7] | [8] | [9] | [10] | [11] | [12] | [13] | [14] | MYC, MYC (gene 4609) | [15] | [16] | [17]
